The source of these data is PubChem BioAssay.

Test [1] in a line: antimalarial activity against Dd2 strain (AID 2302;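 active = growth inhibition above 50% at the single 2 µM test dose, taken to imply half-maximal potency below 2 µM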;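 note: 0% = DMSO untreated growth and 100% = chloroquine plus artemisinin killed control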). Conditions: P. falciparum Dd2 in RBCs, LDH growth readout, 72 h; at 2 µM; active compounds read high.
A short description of test [2]: HepG2 cytotoxicity, primary screen, cytotoxicity control for P. falciparum antimalarial project, cell-based, ATP luminescence (AID 2303;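 active = inhibition above 50%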;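 note: 0% = DMSO wells and 100% = digitonin-killed cells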). The following applies: HepG2 viability, 24-48 h, at 10 µM, active compounds read high.
Test [3] concerns the target L-lactate dehydrogenase (Plasmodium falciparum (isolate CDC / Honduras)) (UniProt Q27743). Nature of the test: PfLDH activity inhibition – cell lysate, 3D7 strain, counter-screen for P. falciparum growth inhibition project (AID 2304).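 Note: 0% = vehicle and 100% = reference inhibitor.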 The following applies: P. falciparum 3D7 crude extract, LDH APAD/NBT absorbance; at 2 µM; active compounds read high.
Test [4] is described as follows: inhibition of 3D7 malaria parasite growth – strain 3D7 (AID 2306).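 Note: 0% = DMSO wells and 100% = chloroquine plus artemisinin control wells.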 The following applies: P. falciparum 3D7 erythrocytic growth, LDH absorbance, 72 h; at 2 µM; active compounds read high.
Test [5] has as its target Calcium-dependent protein kinase 1 (Plasmodium falciparum (isolate 3D7)) (UniProt P62344). Kind of test: PfCDPK1 kinase inhibitors, biochemical, TCAMS library (AID 1159585; cut-off not given, nearly all actives have IC50 up to about 0.98 µM;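 note: inhibitors leave more ATP so luminescence rises with inhibition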). The following applies: recombinant PfCDPK1, Kinase-Glo ATP depletion luminescence. (In general: In Kinase-Glo more light means more ATP remaining.)
Test [6] concerns the target Plasmodium falciparum protein kinase 6 (PK6, PF3D7_1337100) (UniProt Q8IDW1). Kind of test: PfPK6 kinase inhibitors, biochemical, TCAMS library (AID 1159586). Conditions: recombinant PfPK6, Kinase-Glo ATP depletion luminescence.
Test [7] has as its target Protein kinase 7 (PK7), Plasmodium falciparum 3D7 (PF3D7_0213400) (UniProt Q7YTF7). Kind of test: inhibition of Plasmodium PK7 catalytic activity – biochemical, TCAMS antimalarial set, Kinase-Glo luminescence (AID 1159587). The following applies: recombinant PfPK7, Kinase-Glo ATP depletion luminescence.
For test [8], the target named is Calcium-dependent protein kinase 4 (Plasmodium falciparum (isolate 3D7)) (UniProt Q8IBS5). Kind of test: PfCDPK4 kinase inhibitors, biochemical, TCAMS library (AID 1159588; cut-off not given, nearly all actives have IC50 up to about 0.91 µM). The following applies: recombinant PfCDPK4, Kinase-Glo ATP depletion luminescence.
Sequence of Calcium-dependent protein kinase 4 (Plasmodium falciparum (isolate 3D7)) (Q8IBS5 whole entry, looked up): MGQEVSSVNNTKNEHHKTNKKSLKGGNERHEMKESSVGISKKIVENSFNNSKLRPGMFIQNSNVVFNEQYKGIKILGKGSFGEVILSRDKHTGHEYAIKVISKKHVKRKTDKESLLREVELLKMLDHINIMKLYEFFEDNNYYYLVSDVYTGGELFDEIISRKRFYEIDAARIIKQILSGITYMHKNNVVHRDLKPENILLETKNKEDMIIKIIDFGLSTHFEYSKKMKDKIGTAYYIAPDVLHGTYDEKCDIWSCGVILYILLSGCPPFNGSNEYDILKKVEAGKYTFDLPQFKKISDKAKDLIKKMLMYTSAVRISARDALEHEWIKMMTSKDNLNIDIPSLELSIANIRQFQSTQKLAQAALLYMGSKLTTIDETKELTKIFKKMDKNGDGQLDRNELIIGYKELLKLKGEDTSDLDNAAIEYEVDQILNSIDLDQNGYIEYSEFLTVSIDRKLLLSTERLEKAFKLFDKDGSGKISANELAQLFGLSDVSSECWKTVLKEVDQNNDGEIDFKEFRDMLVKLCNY

SMILES strings stand for the structures. Unmarked numbers belong to inactive results. For some of these results: Measured potencies and affinities stand elsewhere. Activity calls are given as the source filed them. Unless noted, the rule behind the calls is not given here.

Sequence of Calcium-dependent protein kinase 1 (Plasmodium falciparum (isolate 3D7)) (P62344 whole entry, looked up): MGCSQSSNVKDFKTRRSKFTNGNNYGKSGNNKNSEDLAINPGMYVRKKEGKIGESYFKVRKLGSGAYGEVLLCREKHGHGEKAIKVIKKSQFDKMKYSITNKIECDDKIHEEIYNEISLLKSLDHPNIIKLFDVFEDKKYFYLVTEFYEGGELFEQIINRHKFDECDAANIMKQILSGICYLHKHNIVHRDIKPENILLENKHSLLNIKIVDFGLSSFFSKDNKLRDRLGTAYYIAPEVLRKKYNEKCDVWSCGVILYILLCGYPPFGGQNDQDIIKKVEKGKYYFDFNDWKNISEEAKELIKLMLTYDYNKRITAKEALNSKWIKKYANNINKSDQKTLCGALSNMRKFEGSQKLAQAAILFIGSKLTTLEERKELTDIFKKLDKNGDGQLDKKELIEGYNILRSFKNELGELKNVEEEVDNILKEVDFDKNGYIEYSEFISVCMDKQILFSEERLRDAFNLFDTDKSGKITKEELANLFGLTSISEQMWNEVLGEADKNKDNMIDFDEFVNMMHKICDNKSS
Sequence of Protein kinase 7 (PK7), Plasmodium falciparum 3D7 (PF3D7_0213400) (Q7YTF7 1-343): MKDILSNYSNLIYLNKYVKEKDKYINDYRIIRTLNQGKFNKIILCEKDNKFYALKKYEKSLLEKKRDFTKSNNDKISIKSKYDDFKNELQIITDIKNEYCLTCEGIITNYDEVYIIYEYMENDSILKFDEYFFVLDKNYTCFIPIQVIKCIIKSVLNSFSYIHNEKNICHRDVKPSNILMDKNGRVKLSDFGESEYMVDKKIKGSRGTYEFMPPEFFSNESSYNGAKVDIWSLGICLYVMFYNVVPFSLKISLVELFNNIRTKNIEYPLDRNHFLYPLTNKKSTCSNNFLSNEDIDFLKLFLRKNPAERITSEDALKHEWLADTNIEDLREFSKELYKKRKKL
Sequence of Plasmodium falciparum protein kinase 6 (PK6, PF3D7_1337100) (Q8IDW1 1-305): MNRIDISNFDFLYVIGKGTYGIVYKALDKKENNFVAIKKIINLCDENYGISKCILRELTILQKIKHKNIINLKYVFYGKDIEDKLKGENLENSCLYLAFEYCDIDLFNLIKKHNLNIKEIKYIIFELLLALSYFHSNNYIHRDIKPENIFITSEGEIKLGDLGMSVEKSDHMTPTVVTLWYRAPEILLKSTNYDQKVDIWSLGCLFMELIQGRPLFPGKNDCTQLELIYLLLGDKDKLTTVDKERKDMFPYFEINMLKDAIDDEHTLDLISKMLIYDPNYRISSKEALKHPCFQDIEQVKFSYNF
Sequence of L-lactate dehydrogenase (Plasmodium falciparum (isolate CDC / Honduras)) (Q27743 whole entry, looked up): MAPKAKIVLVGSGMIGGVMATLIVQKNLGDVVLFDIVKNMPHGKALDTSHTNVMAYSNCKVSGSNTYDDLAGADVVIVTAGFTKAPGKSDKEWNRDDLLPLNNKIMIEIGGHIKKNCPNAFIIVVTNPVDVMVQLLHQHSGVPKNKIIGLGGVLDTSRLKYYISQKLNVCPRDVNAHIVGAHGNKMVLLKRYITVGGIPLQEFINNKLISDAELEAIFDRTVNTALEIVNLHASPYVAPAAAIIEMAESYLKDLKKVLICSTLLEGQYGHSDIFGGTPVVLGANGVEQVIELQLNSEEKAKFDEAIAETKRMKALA

Broadly, the inhibition is the relative decrease from the control value, in per cent. Regarding `FC(F)(F)c1cccc(NC(=S)NN=Cc2ccccn2)c1`, the growth inhibition in test [1] was 99% (active); in test [4] it was 100% (active). Moreover, the inhibition in test [2] was 29%; in test [3], -7%. For the same molecule, the outcome in test [5], in test [6], in test [7] and in test [8] was inactive.
On to `FC(F)(F)c1ccc(Nc2nnnc3ccccc23)cc1`, for which the growth inhibition in test [1] was 82% (active); in test [4], 90% (active). Also, the inhibition in test [2] is 3%; in test [3], -6%. Also, the outcome in test [5], in test [6], in test [7] and in test [8] was inactive.
`CCCCN(CCCC)Cc1cc(Nc2ccnc3cc(Cl)ccc23)ccc1O`: the growth inhibition in test [1] is 87% (active); in test [4] it was 102% (active). In addition, the inhibition in test [2] is 67% (active); in test [3] it was -1%. Also, the result in test [5], in test [6], in test [7] and in test [8] was inactive.
With `COc1cc(NC(=O)/C=C/c2cc(F)cc(F)c2F)cc(OCCN2CCC3(CC2)OCCO3)c1`, the values for the growth inhibition in test [1] and in test [4] were 26% and 98% (active), respectively. Also, the inhibition in test [2] was 17%; in test [3], -3%. In addition, the result in test [5], in test [6], in test [7] and in test [8] was inactive.
Consider `CCCCNc1c(CC)c(C)c(C#N)c2nc3ccccc3n12`, for which the growth inhibition in test [1] and in test [4] was 100% (active) in each case. Further, the figures for the inhibition in test [2] and in test [3] were 3% and -5%, respectively. The result in test [5], in test [6], in test [7] and in test [8] was inactive.
With `CO/C(=C\C=C/c1cc2cc(Cl)c(Cl)cc2[nH]1)C(=O)NC1CC(C)(C)N(C)C(C)(C)C1`, the growth inhibition is 34% in test [1] and 93% (active) in test [4]. Moreover, the inhibition in test [2] was 65% (active); in test [3] it was -1%. Besides, the result in test [5], in test [6], in test [7] and in test [8] was inactive.
In the case of `FC(F)(F)Oc1ccc(-c2cnc3ccc(NCc4ccncc4)nn23)cc1`, the growth inhibition in test [1] is 54% (active); in test [4], 97% (active). Besides, the inhibition was 19% in test [2] and -3% in test [3]. The result in test [5], in test [6], in test [7] and in test [8] was inactive.
On to `O=C(Nc1cccc(Cl)c1)c1cnc(N2CCN(c3ccncc3)CC2)c(Cl)c1`, for which the growth inhibition is 97% (active) in test [1] and 101% (active) in test [4]. Also, the inhibition in test [2] was 54% (active); in test [3], 4%. For the same molecule, the result in test [5], in test [6], in test [7] and in test [8] was inactive.
As for `Cc1nc(N)nc(N)c1-c1ccc(Cl)cc1`, the growth inhibition is 0% in test [1] and 96% (active) in test [4]. The inhibition in test [2] is 15%; in test [3] it was -4%. Further, the outcome in test [5], in test [6], in test [7] and in test [8] was inactive.
For the molecule `c1cc2nc(CCCc3nc4ccc(C5=N[C@H]6CCCC[C@H]6N5)cc4[nH]3)[nH]c2cc1C1=N[C@@H]2CCCC[C@@H]2N1`, the growth inhibition in test [1] was 84% (active); in test [4], 85% (active). Besides, the inhibition is 10% in test [2] and -2% in test [3]. Moreover, the outcome in test [5], in test [6], in test [7] and in test [8] was inactive.
Regarding `Fc1cccc(C=NNc2ccnc3ccccc23)c1`, the results for the growth inhibition in test [1] and in test [4] were 72% (active) and 103% (active), respectively. The figures for the inhibition in test [2] and in test [3] were 3% and 7%, respectively. For the same molecule, the outcome in test [5], in test [6], in test [7] and in test [8] was inactive.
On to `CNC(=O)/C=C/c1cc(NC(=O)Nc2cc(C)nc3c(F)cccc23)ccc1OC`, for which the growth inhibition was 70% (active) in test [1] and 98% (active) in test [4]. In addition, the results for the inhibition in test [2] and in test [3] were -3% and 2%, respectively. The outcome in test [5], in test [6], in test [7] and in test [8] was inactive.
For `CC(C)CC1(C(=O)OC(C)(C)C)CC(C(=O)OC(C)(C)C)C(c2cccs2)N1C(=O)c1ccc(C(C)(C)C)cc1` (stereo not given), the growth inhibition in test [1] was 100% (active); in test [4] it was 101% (active). In addition, the inhibition in test [2] is 21%; in test [3], -2%. The outcome in test [5], in test [6], in test [7] and in test [8] was inactive.
For `Nc1nccc2ccc(Oc3ccncc3)cc12`, the growth inhibition in test [1] was 81% (active); in test [4] it was 91% (active). The inhibition is -3% in test [2] and -2% in test [3]. Moreover, the outcome in test [5], in test [6], in test [7] and in test [8] was inactive.
With `Cn1nc(C(=O)N2CCC(c3[nH]ncc3Cc3ccccc3)CC2)c2ccccc2c1=O`, the growth inhibition in test [1] and in test [4] was 95% (active) throughout. The inhibition is 5% in test [2] and -2% in test [3]. The result in test [5], in test [6], in test [7] and in test [8] was inactive.
As to `O=C(/C=C/c1ccc(Cl)c(Cl)c1)NCCCCCN1CCCC(CNC(=O)c2sc3ccccc3c2Cl)C1` (stereo not given), the growth inhibition in test [1] was -3%; in test [4], 98% (active). Besides, the inhibition is 42% in test [2] and 4% in test [3]. Also, the outcome in test [5], in test [6], in test [7] and in test [8] was inactive.
Consider `CCCCCOc1c(CCC)cc(Cc2cnc(N)nc2N)cc1CCC`, for which the growth inhibition in test [1] is -3%; in test [4] it was 94% (active). The inhibition was 58% (active) in test [2] and -2% in test [3]. Besides, the result in test [5], in test [6], in test [7] and in test [8] was inactive.
For the molecule `COc1ccc2nccc([C@@H](O)CN3CCC(NC(=O)C(c4cccs4)N4CCN(c5ccc(F)cc5)CC4)CC3)c2c1` (stereo not given in full), the growth inhibition was 45% in test [1] and 97% (active) in test [4]. For the same molecule, the inhibition in test [2] was 9%; in test [3], 3%. For the same molecule, the outcome in test [5], in test [6], in test [7] and in test [8] was inactive.
In the case of `COc1cccc(Cc2cnc3nc(N)nc(N)c3c2C)c1`, the growth inhibition in test [1] is 76% (active); in test [4], 94% (active). For the same molecule, the inhibition was 57% (active) in test [2] and 0% in test [3]. Moreover, the outcome in test [5], in test [6], in test [7] and in test [8] was inactive.
Regarding `Cc1cccc2[nH]c(-c3ccc(-c4ccc(NC(=O)Nc5ccc(Cl)cc5)cc4)cc3)nc12`, the values for the growth inhibition in test [1] and in test [4] were 100% (active) and 101% (active), respectively. For the same molecule, the inhibition in test [2] is 52% (active); in test [3] it was -5%. In addition, the outcome in test [5], in test [6], in test [7] and in test [8] was inactive.
